HEK cytotox – Cytotoxic Profiling in HEK 293 Cell Line of Diverse Libraries Using Quantitative High-Throughput Screening. HEK 293 viability, ATP luminescence (CellTiter-Glo), 48-72 h. Potency, µM (doses to about 115 µM), for inactives: at the highest dose activity change, negative = cytotoxicity, usual class: inhibitors. actives 6.6% (n = 94,000); further: on the % scale 0 is the no-effect control and ±100 the full control effect; nearly all actives have a fitted effect of over 60% in size
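Pintool-delivered compounds were incubated with HEK 293 cells (250 cells/well) at 37 degree Celsius for 48 or 72 hr. ATP-dependent luminescence (CellTiter-Glo) then reported remaining viable cells.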
FLuc inh – Firefly luciferase inhibition profiling of diverse chemical library using quantitative high-throughput screening | Luciferin 4-monooxygenase (Photinus pyralis), P08659 | purified P. pyralis luciferase, luminescence, biochemical | Potency, µM (highest dose often 115 µM), actives largely listed as inhibitors | actives 2.5% (n = 76,000) | AID 1347043, 2019; further: on the % scale 0 is the no-effect control and ±100 the full control effect; nearly all actives have a fitted effect of over 65% in size
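Purified 10nM P. pyralis luciferase with 10uM D-luciferin and 10uM ATP in 50mM Tris acetate pH 7.5, 10mM Mg acetate, 0.01% Tween-20, 0.05% BSA. qHTS titration; luminescence read by CCD imager.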
3T3 cytotox – Cytotoxic Profiling in NIH 3T3 Cell Line of Diverse Libraries Using Quantitative High-Throughput Screening; NIH 3T3 viability, CellTiter-Glo ATP luminescence, 48-72 h; Potency, µM (highest dose often 96.7 µM), without a hit: at the top dose activity change, negative = cytotoxicity, most hits filed as inhibitors; actives 4.3% (n = 94,000); AID 1345082, 2018; further: on the % scale 0 is the no-effect control and ±100 the full control effect; nearly all actives have a fitted effect of over 55% in size
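First NIH 3T3 cells are plated at 400 cells/well; next compound is pinned in; then plates incubate 48 or 72 hr at 37 °C; finally CellTiter-Glo is added and luminescence read after 10 min.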
NPR1 antag – Natriuretic polypeptide receptor (hNpr1) antagonism - Primary qHTS; Atrial natriuretic peptide receptor 1 (Homo sapiens), P16066; HEK293 hNpr1 GloSensor cGMP, ANP-stimulated luminescence; Potency, µM (top dose mostly 46.3 µM), for inactives: at the highest dose activity change, negative = inhibition, usual class: inhibitors; actives 1.6% (n = 76,000); calls by dose curve; further: on the % scale 0 is the no-effect control and ±100 the full control effect; nearly all actives have a fitted effect of over 60% in size
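Compound pre-incubated 30 min at room temperature on GloSensor-loaded HEK293 cells stably carrying hNpr1 and the pGS-40F cGMP biosensor. Stimulation uses hNppA at 0.1 nM final; luminescence is taken at baseline and 20 min post-agonist.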
NPR1 antag cnf – Natriuretic polypeptide receptor (hNpr1) antagonism - Confirmation. shares compounds with NPR1 antag. HEK293 hNpr1 cGMP GloSensor luminescence, ANP-stimulated. Potency, µM (titrated, usually from 57.6 µM), for the others: at the top dose activity change, negative = inhibition, most hits filed as inhibitors. actives 76% (n = 1,400); calls by dose curve; further: nearly all actives have a fitted effect of over 70% in size
NPR2 antag – Natriuretic polypeptide receptor (hNpr2) antagonism - Subtype selectivity assay; shares compounds with NPR1 antag; HEK293 hNpr2 GloSensor cGMP luminescence, CNP-stimulated; Potency, µM (highest dose often 57.6 µM), inactives show top-dose activity change, negative = inhibition, actives largely listed as inhibitors; actives 67% (n = 1,400); AID 1347046, 2019; calls by dose curve; further: nearly all actives have a fitted effect of over 70% in size
Target sequence (P20594 whole entry, looked up): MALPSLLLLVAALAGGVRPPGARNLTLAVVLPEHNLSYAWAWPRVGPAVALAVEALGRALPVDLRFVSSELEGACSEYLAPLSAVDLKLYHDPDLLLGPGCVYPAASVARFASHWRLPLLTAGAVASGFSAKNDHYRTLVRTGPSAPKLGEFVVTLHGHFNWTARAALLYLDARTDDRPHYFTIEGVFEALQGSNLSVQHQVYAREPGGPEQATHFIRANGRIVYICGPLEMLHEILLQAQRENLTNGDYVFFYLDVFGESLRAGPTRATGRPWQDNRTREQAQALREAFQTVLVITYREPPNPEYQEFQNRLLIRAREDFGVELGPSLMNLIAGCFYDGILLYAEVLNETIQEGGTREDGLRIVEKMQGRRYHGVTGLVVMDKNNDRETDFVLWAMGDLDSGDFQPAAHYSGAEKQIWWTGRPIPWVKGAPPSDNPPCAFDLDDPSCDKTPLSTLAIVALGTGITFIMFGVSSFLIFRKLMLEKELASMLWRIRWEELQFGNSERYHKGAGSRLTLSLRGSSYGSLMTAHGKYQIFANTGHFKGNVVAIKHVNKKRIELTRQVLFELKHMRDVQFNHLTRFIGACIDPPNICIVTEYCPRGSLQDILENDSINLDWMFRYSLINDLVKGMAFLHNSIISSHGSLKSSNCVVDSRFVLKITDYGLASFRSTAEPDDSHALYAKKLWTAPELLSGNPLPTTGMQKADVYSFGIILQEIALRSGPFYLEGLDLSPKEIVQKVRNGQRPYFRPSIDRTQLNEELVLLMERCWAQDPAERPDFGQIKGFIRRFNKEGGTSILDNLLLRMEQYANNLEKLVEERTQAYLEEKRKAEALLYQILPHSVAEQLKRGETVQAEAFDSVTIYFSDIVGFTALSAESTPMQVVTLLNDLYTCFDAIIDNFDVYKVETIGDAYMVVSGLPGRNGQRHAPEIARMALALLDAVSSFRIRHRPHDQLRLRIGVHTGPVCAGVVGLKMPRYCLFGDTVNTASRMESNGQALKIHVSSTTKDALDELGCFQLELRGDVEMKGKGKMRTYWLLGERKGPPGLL
FLuc inh counter – Natriuretic polypeptide receptor (hNpr1) antagonism - Confirmation firefly luciferase (FLuc) inhibition counterscreen | shares compounds with NPR1 antag | purified FLuc enzyme, luminescence, Km substrate | Potency, µM (titrated, usually from 57.6 µM), inactives show top-dose activity change, negative = inhibition, hits mostly inhibitors | actives 0.7% (n = 1,400); further: series mostly up to about 58 µM; 0% is about no effect
GloSensor cGMP – Natriuretic polypeptide receptor (hNpr1) antagonism - Counterscreen GloSensor control cell line; shares compounds with NPR1 antag; HEK293 GloSensor cGMP, SNP-stimulated, luminescence; Potency, µM (highest dose often 57.6 µM), for the others: at the highest dose activity change, negative = inhibition, hits mostly inhibitors; actives 69% (n = 1,400); AID 1347051, 2019; calls by dose curve; further: on the % scale 0 is the no-effect control and ±100 the full control effect; nearly all actives have a fitted effect of over 70% in size
Numbers without * were called inactive; i = inactive; ? = inconclusive; / = no result given; [ ] = remark or other dose. Rows were chosen to be rich in hits. Some 11% of all compounds tested hit in one or more screens of this group. Unless noted, the call rests on the fitted dose curve; in most records, active means well fitted curve in the direction sought with a large enough effect; inconclusive means small, poorly fitted or top-dose-only effect, or another doubt; inactive means no such curve, though single readings can be large; an effect the other way counts as inactive or inconclusive. Potency means the concentration at half of the fitted maximal effect.

SMILES	HEK cytotox	FLuc inh	3T3 cytotox	NPR1 antag	NPR1 antag cnf	NPR2 antag	FLuc inh counter	GloSensor cGMP
O=C(NCc1c[nH]c2ncccc12)c1cccc(Br)c1	?	i	-28%[138 µM]	3%[70.6 µM]	/	/	/	/
COc1ccc(-c2nc(CC3CCN(C(=O)c4n[nH]c(=O)c5ccccc45)C3)no2)cc1 (stereo not given)	32µM*	i	?	10µM*	12µM*	11µM*	0%	8.6µM*
Cc1noc(C)c1-c1cc2c(c(-c3ccc(F)c(Cl)c3)c1)C(=O)N(C)C2	?	i	?	8.9µM*	16µM*	8.9µM*	-1%[86.2 µM]	7.9µM*
Cc1oc(-c2cccc(Oc3ccccc3)c2)nc1CN(C)CCCO	?	i	?	7%	/	/	/	/
COc1ccc(OC)c(NC(=O)N2CCCN(C)c3ccccc32)c1	?	i	?	?	?	12µM*	0%	-2%
Cc1ncc2n1C(=O)N(C1CCN(C(=O)Nc3ccc(Cl)cc3)CC1)C2	?	i	-27%	?	/	/	/	/
COc1cccc(CCC(=O)N2CCCN(c3cc(-c4ccccc4)[nH]n3)CC2)c1	?	i	?	-2%	/	/	/	/
COc1ccc(-c2cnc3[nH]cc(CC(=O)Nc4cccc(N(C)C)c4)c3c2)cc1	?	i	?	?	?	?	-9%[86.2 µM]	-25%[86.2 µM]
Cc1nn2c(c1-c1ccccc1Oc1ccccc1)N(C(=O)COc1ccccc1)CCC2	79µM*	i	?	?	31µM*	22µM*	1%[86.2 µM]	?
COc1ccc(C2(C(=O)N3CCC[C@H]3c3nc(-c4ccccc4Cl)no3)CC2)cc1	?	i	?	10µM*	22µM*	22µM*	0%	24µM*
O=C(c1nc2cccnc2n(Cc2ccccc2)c1=O)N1CCCC1	-6%[172 µM]	/	-15%[138 µM]	/	/	/	/	/
Fc1ccc2c(c1)nc1n2[C@@H](CNCc2cnc3ccccc3c2)COC1	?	i	-26%[138 µM]	35µM*	40µM*	?	-3%[86.2 µM]	40µM*
COc1ccccc1CNC(=O)C1CCc2ncc(-c3ccsc3)n2C1 (stereo not given)	?	i	-14%	-21%	?	-28%	0%	12%
COc1cncc(Nc2ncc(-c3cccc(N(C)C)c3)c3c2OCC3)c1	-80%[172 µM]	i	?	-30%[70.6 µM]	/	/	/	/
COc1ccc(-c2cc(C[C@@H]3C[C@H](NCc4ccncc4)C3(C)C)no2)cc1	?	i	?	22µM*	20µM*	28µM*	-2%[86.2 µM]	20µM*
Cc1ccc(CNC(=O)N2CCC(c3noc(-c4ccccc4)n3)C2)cc1 (stereo not given)	40µM*	i	?	18µM*	?	24µM*	0%	24µM*
